Measured values published in PubChem BioAssay (EPA / NIEHS).
Calls of active or inactive are those of the source. The calls were made as follows: active = hit-call score of the fitted dose curve at least 0.9, where 1 is the maximum; inactive = score below 0.9.

Read-out: Interferon-gamma inducible Protein 10 (IP10), CXCL10 (gene 3627)
Test: BSK_KF3CT_IP10: BioMAP Diversity Plus: KF3CT Assay for Interferon-gamma inducible Protein 10 (IP10) Biomarker Activity (AID 2283068)
Details: primary human keratinocytes with fibroblasts; actives raise or lower the signal
Procedure, shortened: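 ELISA read-out of IP-10 after 24 h chemical dosing of human skin primary co-culture (keratinocytes, foreskin fibroblasts). Gain or loss of signal relative to DMSO, bidirectional curve fit.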

Chain of E-selectin (Homo sapiens) (P16581 whole entry, looked up): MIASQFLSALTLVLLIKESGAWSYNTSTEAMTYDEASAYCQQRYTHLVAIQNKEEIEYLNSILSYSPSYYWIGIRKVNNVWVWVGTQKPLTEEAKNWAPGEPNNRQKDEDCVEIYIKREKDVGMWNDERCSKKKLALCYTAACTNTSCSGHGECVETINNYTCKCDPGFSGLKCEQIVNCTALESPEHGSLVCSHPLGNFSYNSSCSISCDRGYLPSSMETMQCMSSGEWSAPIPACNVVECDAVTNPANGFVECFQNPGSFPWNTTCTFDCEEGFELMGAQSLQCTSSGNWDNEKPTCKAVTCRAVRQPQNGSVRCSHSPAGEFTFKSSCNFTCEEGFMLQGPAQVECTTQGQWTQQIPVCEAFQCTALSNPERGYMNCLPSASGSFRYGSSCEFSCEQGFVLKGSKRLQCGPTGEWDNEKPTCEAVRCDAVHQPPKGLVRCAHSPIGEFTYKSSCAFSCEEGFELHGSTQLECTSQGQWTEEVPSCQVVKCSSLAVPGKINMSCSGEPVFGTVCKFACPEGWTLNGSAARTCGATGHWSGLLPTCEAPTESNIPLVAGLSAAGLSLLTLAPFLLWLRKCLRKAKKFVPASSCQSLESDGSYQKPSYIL

Structure (SMILES)	outcome
CN(C)CCC(c1ccc(Cl)cc1)c1ccccn1 (stereo not drawn)	inactive

Read-out: not listed separately
Test: BSK_KF3CT_SRB: Viability Assessment in the BioMAP Diversity Plus: KF3CT Assay (AID 2283069);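 also: read 24 h after compound addition; fitted for both signal gain and loss against DMSO baseline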
Details: primary human keratinocytes with fibroblasts
Procedure, shortened: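 Overt cytotoxicity is assessed as total protein by sulforhodamine B staining in parallel human skin co-cultures at 24 h after dosing. DMSO serves as negative control and baseline.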

Structure (SMILES)	AC50	outcome
CCCCCCCCCCC1CO1 (stereo not drawn)	33.4 µM (active)	
Cc1cccnc1		inactive
CC(C)CC(=O)CC(C)CC(C)C (stereo not drawn)	36.7 µM (active)	
CN(C)CCC(c1ccc(Cl)cc1)c1ccccn1 (stereo not drawn)		inactive

Read-out: Interleukin-1 alpha (IL1a), IL1A (gene 3552)
Test: BSK_KF3CT_IL1a: BioMAP Diversity Plus: KF3CT Assay for Interleukin-1 alpha (IL1a) Biomarker Activity (AID 2283070)
Details: primary human keratinocytes with fibroblasts; actives raise or lower the signal
Procedure, shortened: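 Readout is IL-1a level by ELISA, compared bidirectionally with DMSO as baseline. Cells: human keratinocytes co-cultured with foreskin fibroblasts, harvested 24 h post-dose.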

Structure (SMILES)	AC50	outcome
CCCCCCCCCCC1CO1 (stereo not drawn)	25.3 µM (active)	
Cc1cccnc1		inactive
CC(C)CC(=O)CC(C)CC(C)C (stereo not drawn)	35 µM (active)	
CN(C)CCC(c1ccc(Cl)cc1)c1ccccn1 (stereo not drawn)		inactive

Read-out: TIMP metallopeptidase inhibitor 2 (TIMP2), TIMP2 (gene 7077)
Test: BSK_KF3CT_TIMP2: BioMAP Diversity Plus: KF3CT Assay for TIMP metallopeptidase inhibitor 2 (TIMP2) Biomarker Activity (AID 2283071)
Details: primary human keratinocytes with fibroblasts; actives raise or lower the signal
Procedure, shortened: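 ELISA readout of TIMP-2 in keratinocyte plus foreskin fibroblast co-cultures (human skin primary cells), 24 h post-dose. Gain or loss of signal fitted relative to DMSO.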

Structure (SMILES)	AC50	outcome
CCCCCCCCCCC1CO1 (stereo not drawn)	24.2 µM (active)	
Cc1cccnc1		inactive
CC(C)CC(=O)CC(C)CC(C)C (stereo not drawn)	32.2 µM (active)	
CN(C)CCC(c1ccc(Cl)cc1)c1ccccn1 (stereo not drawn)		inactive

Read-out: Transforming growth factor beta 1 (TGFb1), TGFB1 (gene 7040)
Test: BSK_KF3CT_TGFb1: BioMAP Diversity Plus: KF3CT Assay for Transforming growth factor beta 1 (TGFb1) Biomarker Activity (AID 2283072)
Details: primary human keratinocytes with fibroblasts; actives raise or lower the signal
Procedure, shortened: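 Read-out: ELISA for TGF-b1 in keratinocyte/foreskin fibroblast human skin co-culture, 24 h after dosing; bidirectional curve fit vs DMSO baseline; gain or loss of signal scored.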

Structure (SMILES)	AC50	outcome
CCCCCCCCCCC1CO1 (stereo not drawn)	30.3 µM (active)	
Cc1cccnc1		inactive
CC(C)CC(=O)CC(C)CC(C)C (stereo not drawn)		inactive
CN(C)CCC(c1ccc(Cl)cc1)c1ccccn1 (stereo not drawn)		inactive

Read-out: Matrix Metallopeptidase 9 (MMP9), MMP9 (gene 4318)
Test: BSK_KF3CT_MMP9: BioMAP Diversity Plus: KF3CT Assay for Matrix Metallopeptidase 9 (MMP9) Biomarker Activity (AID 2283074);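 as to AC50: MMP9 protein level quantified by ELISA in the co-culture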
Details: primary human keratinocytes with fibroblasts; actives raise or lower the signal
Procedure, shortened: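 Values come from bidirectional fitting relative to DMSO of MMP-9 levels, which were measured by ELISA. Measurements were taken 24 h after chemical dosing of a keratinocyte and foreskin fibroblast co-culture.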

Structure (SMILES)	AC50	outcome
CCCCCCCCCCC1CO1 (stereo not drawn)	36.1 µM (active)	
Cc1cccnc1		inactive
CC(C)CC(=O)CC(C)CC(C)C (stereo not drawn)	36.4 µM (active)	
CN(C)CCC(c1ccc(Cl)cc1)c1ccccn1 (stereo not drawn)		inactive

Read-out: urokinase plasminogen activator (uPA), PLAU (gene 5328)
Test: BSK_KF3CT_uPA: BioMAP Diversity Plus: KF3CT Assay for urokinase plasminogen activator (uPA) Biomarker Activity (AID 2283075)
Details: primary human keratinocytes with fibroblasts; actives raise or lower the signal
Procedure, shortened: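 Values derive from bidirectional fitting against DMSO controls. Keratinocyte/foreskin fibroblast co-cultures received chemical; 24 h later uPA was detected by ELISA, with SRB total-protein staining in parallel wells for overt cytotoxicity.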

Structure (SMILES)	AC50	outcome
CCCCCCCCCCC1CO1 (stereo not drawn)	28 µM (active)	
Cc1cccnc1		inactive
CC(C)CC(=O)CC(C)CC(C)C (stereo not drawn)	30.4 µM (active)	
CN(C)CCC(c1ccc(Cl)cc1)c1ccccn1 (stereo not drawn)		inactive

Read-out: CD40, CD40 (gene 958)
Test: BSK_LPS_CD40: BioMAP Diversity Plus: LPS Assay for CD40 Biomarker Activity (AID 2283076)
Details: primary human HUVEC with PBMC; actives raise or lower the signal
Procedure, shortened: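 Primary human umbilical vein endothelial cells co-cultured with peripheral blood mononuclear cells, LPS-stimulated, were dosed with chemical and read 24 h later. CD40 levels were measured by ELISA and fitted bidirectionally against DMSO as negative control and baseline.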

Structure (SMILES)	outcome
Cc1cccnc1	inactive
CC(C)CC(=O)CC(C)CC(C)C (stereo not drawn)	inactive
CN(C)CCC(c1ccc(Cl)cc1)c1ccccn1 (stereo not drawn)	inactive

Read-out: E-selectin (Homo sapiens) (UniProt P16581)
Test: BSK_LPS_Eselectin: BioMAP Diversity Plus: LPS Assay for Eselectin Biomarker Activity (AID 2283077)
Details: primary human HUVEC with PBMC; actives raise or lower the signal
Procedure, shortened: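 Human umbilical vein endothelial cells co-cultured with peripheral blood mononuclear cells under LPS stimulation; E-selectin measured by ELISA 24 h after chemical dosing. Activity fitted bidirectionally against DMSO as negative control and baseline.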

Structure (SMILES)	AC50	outcome
CCCCCCCCCCC1CO1 (stereo not drawn)	36.1 µM (active)	
Cc1cccnc1		inactive
CC(C)CC(=O)CC(C)CC(C)C (stereo not drawn)	29.6 µM (active)	
CN(C)CCC(c1ccc(Cl)cc1)c1ccccn1 (stereo not drawn)		inactive

Read-out: Interleukin-8 (IL8), CXCL8 (gene 3576)
Test: BSK_LPS_IL8: BioMAP Diversity Plus: LPS Assay for Interleukin-8 (IL8) Biomarker Activity (AID 2283078)
Details: primary human HUVEC with PBMC; actives raise or lower the signal
Procedure, shortened: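 Human umbilical vein endothelial cells co-cultured with PBMC were stimulated with LPS; IL-8 levels were measured by ELISA 24 h after chemical dosing. Activity was fitted bidirectionally against DMSO as negative control and baseline.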

Structure (SMILES)	AC50	outcome
CCCCCCCCCCC1CO1 (stereo not drawn)	37.5 µM (active)	
Cc1cccnc1		inactive
CC(C)CC(=O)CC(C)CC(C)C (stereo not drawn)		inactive
CN(C)CCC(c1ccc(Cl)cc1)c1ccccn1 (stereo not drawn)		inactive

Read-out: not listed separately
Test: BSK_LPS_SRB: Viability Assessment in the BioMAP Diversity Plus: LPS Assay (AID 2283079);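 also: total protein by sulforhodamine B absorbance as a cytotoxicity measure; measured one day after compound addition; fitted in both directions against DMSO so loss or gain of signal counts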
Details: primary human HUVEC with PBMC
Procedure, shortened: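 Human umbilical vein endothelial cells co-cultured with PBMC (LPS system) were dosed for 24 h. Total protein was stained with 0.1% sulforhodamine B after 10% TCA fixation, read at 560 nm, and fitted bidirectionally against DMSO baseline.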

Structure (SMILES)	AC50	outcome
CCCCCCCCCCC1CO1 (stereo not drawn)	20 µM (active)	
Cc1cccnc1		inactive
CC(C)CC(=O)CC(C)CC(C)C (stereo not drawn)	31.7 µM (active)	
CN(C)CCC(c1ccc(Cl)cc1)c1ccccn1 (stereo not drawn)		inactive

Read-out: Monocyte Chemoattractant Protein-1 (MCP1), CCL2 (gene 6347)
Test: BSK_LPS_MCP1: BioMAP Diversity Plus: LPS Assay for Monocyte Chemoattractant Protein-1 (MCP1) Biomarker Activity (AID 2283081);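 as to AC50: co-culture stimulated with LPS; secreted MCP-1 protein quantified by ELISA in culture supernatant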
Details: primary human HUVEC with PBMC; actives raise or lower the signal
Procedure, shortened: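 HUVEC plus PBMC co-culture (human primary cells, LPS system) exposed to test chemical for 24 h; MCP-1 measured by ELISA. Bidirectional curve fitting against DMSO baseline; parallel SRB total-protein staining flags overt cytotoxicity.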

Structure (SMILES)	AC50	outcome
CCCCCCCCCCC1CO1 (stereo not drawn)	31.7 µM (active)	
Cc1cccnc1		inactive
CC(C)CC(=O)CC(C)CC(C)C (stereo not drawn)		inactive
CN(C)CCC(c1ccc(Cl)cc1)c1ccccn1 (stereo not drawn)		inactive

Read-out: not listed separately
Test: BSK_LPS_PGE2: BioMAP Diversity Plus: LPS Assay for Prostaglandin E2 (PGE2) Biomarker Activity (AID 2283082)
Details: primary human HUVEC with PBMC; actives raise or lower the signal
Procedure, shortened: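 ELISA read-out of PGE2 from human umbilical vein endothelial cells co-cultured with peripheral blood mononuclear cells under LPS, 24 h post-dose. Gain or loss of signal scored relative to DMSO baseline.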

Structure (SMILES)	outcome
CCCCCCCCCCC1CO1 (stereo not drawn)	inactive
Cc1cccnc1	inactive
CC(C)CC(=O)CC(C)CC(C)C (stereo not drawn)	inactive
CN(C)CCC(c1ccc(Cl)cc1)c1ccccn1 (stereo not drawn)	inactive
